Assay outcomes deposited in PubChem BioAssay by Sanford-Burnham Center for Chemical Genomics.
In the library only some 4% were active in any assay of this set; here they are far more common.
TIM10 inh: TIM10 yeast growth inhibition; S. cerevisiae TIM10 strain growth, BacTiter-Glo luminescence, 24 h; inhibition, % at 10 µM; actives 1.4% (n = 330,000); AID 463195;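 active means inhibition of 40% or more at the single tested concentration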;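 further: wild-type TIM10 isogenic control strain grown at permissive 25 °C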
tim23-1 inh: inhibits growth of tim23-1 mutant yeast | AID 463212 | inhibition, % at 20 µM | S. cerevisiae tim23-1 growth, BacTiter-Glo luminescence, 24 h | actives 1.3% (n = 330,000);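 active means growth inhibition of the mutant yeast at or above 50%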;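 further: temperature-sensitive mutant grown at 25 °C; plate controls were DMSO-treated mutant yeast for no effect and medium wells lacking yeast for full effect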
NALP1 yeast inh: blocks the NALP1 inflammasome reconstituted in yeast; inhibition, % at 10 µM; actives 0.61% (n = 280,000); AID 2071; S. cerevisiae NALP1/ASC/caspase-1 growth, X-gal OD620, 72 h; in the data active means inhibition mostly above about 24%, no sharp cut-off; inactive means mostly below about 32%
tim10-1 inh: tim10-1 yeast growth inhibition | inhibition, % at 20 µM | S. cerevisiae tim10-1 ts strain growth, BacTiter-Glo, 24 h | actives 2.2% (n = 330,000);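 active means inhibition of at least 40%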;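 further: mutant grown at 25 °C; 0% = DMSO wells with yeast and 100% = wells holding no yeast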
NLRP3 yeast inh: blocks the NALP3 inflammasome reconstituted in yeast; Yeast reconstituted NLRP3/ASC/caspase-1, beta-gal luminescence, 24 h; inhibition, % at 10 µM; actives 0.39% (n = 330,000); AID 2825;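 active means inhibition of 50% or more; inactive means inhibition below 50%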;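 further: plate controls were induced DMSO wells for no effect and uninduced yeast grown without galactose for full effect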
Starred values were filed as active, the others as inactive.

`COc1ccc(C(CNC(=O)Cc2c(F)cccc2Cl)N2CCCCC2)cc1` (centres undefined) gave TIM10 inh 8, tim23-1 inh 5, NALP1 yeast inh 23*, tim10-1 inh 9 and NLRP3 yeast inh 5.
COC(=O)c1ccc(NC(=O)CCN2C(=O)CSC2=O)cc1 was read as TIM10 inh 9, tim23-1 inh 12, NALP1 yeast inh -7, tim10-1 inh -14 and NLRP3 yeast inh 16.
Screening CCN1CCN(c2ncnc3c2sc(=S)n3-c2ccccc2)CC1 returned TIM10 inh -44, tim23-1 inh -2, NALP1 yeast inh 44*, tim10-1 inh 8 and NLRP3 yeast inh 21.
COc1nc(OC)nc(Oc2ccc([N+](=O)[O-])cc2Cl)n1 was read as TIM10 inh -5, tim23-1 inh 16, NALP1 yeast inh 6, tim10-1 inh 24 and NLRP3 yeast inh -9.
`CN(Cc1ccno1)Cc1cn(Cc2ccccc2)nc1-c1ccc2c(c1)OCO2` gave TIM10 inh 15, tim23-1 inh 9, NALP1 yeast inh 29*, tim10-1 inh 18 and NLRP3 yeast inh 4.
`COc1ccc(S(=O)(=O)N(C)Cc2cccs2)cc1Br` gave TIM10 inh 20, tim23-1 inh 25, NALP1 yeast inh 41*, tim10-1 inh 19 and NLRP3 yeast inh 32.
CCCCCCCCCC[n+]1cccc2c3ccccc3ccc21 was read as NALP1 yeast inh 26*.
Screening N#Cc1ccc(OCC(=O)NCCc2ccccn2)cc1 returned TIM10 inh 8, tim23-1 inh 3, NALP1 yeast inh 36*, tim10-1 inh -14 and NLRP3 yeast inh 6.
Screening COc1ccc(C(=O)Nn2c(SCC(=O)NCc3ccccc3)nc3ccccc3c2=O)cc1 returned TIM10 inh -13, tim23-1 inh 6, NALP1 yeast inh 38*, tim10-1 inh 20 and NLRP3 yeast inh 1.
Screening Cc1ccc(C)c(SCC(=O)Nc2cccnc2Cl)c1 returned TIM10 inh -3, tim23-1 inh 12, NALP1 yeast inh 33*, tim10-1 inh -25 and NLRP3 yeast inh 35.
`CC(C)(C)OC(=O)N1CCC[C@H]1c1nnc(SCc2ccccc2Cl)o1` gave TIM10 inh 14, tim23-1 inh 27, NALP1 yeast inh 14, tim10-1 inh 29 and NLRP3 yeast inh 12.
`COc1ccccc1NC(=O)C(CC(C)C)NC(=O)C1CCCCC1` (centres undefined) gave TIM10 inh 17, tim23-1 inh 7, NALP1 yeast inh 41*, tim10-1 inh 23 and NLRP3 yeast inh 11.
For c1ccc2sc(-c3ccncc3)nc2c1 the results were TIM10 inh -13, tim23-1 inh 17, NALP1 yeast inh 0, tim10-1 inh 14 and NLRP3 yeast inh 13.
Screening CCOC(=O)c1nnsc1N returned TIM10 inh 5, tim23-1 inh -17, NALP1 yeast inh -14, tim10-1 inh -10 and NLRP3 yeast inh 9.
COc1cc(F)ccc1S(=O)(=O)N1CCN(c2ccccc2)CC1 was read as TIM10 inh -1, tim23-1 inh 31, NALP1 yeast inh 14, tim10-1 inh 22 and NLRP3 yeast inh 38.
C=CCNC(=O)C1CCN(c2cc(C)nc(-c3ccccc3)n2)CC1 was read as TIM10 inh 6, tim23-1 inh 5, NALP1 yeast inh 9, tim10-1 inh 14 and NLRP3 yeast inh 10.
O=C(CSc1nnc(-c2cccnc2)n1CCN1CCCCC1)Nc1cccc(Cl)c1 was read as TIM10 inh -13, tim23-1 inh 10, NALP1 yeast inh -11, tim10-1 inh 2 and NLRP3 yeast inh -13.
`CC(C)c1onc(C(=O)N(C)Cc2ccccc2)c1[N+](=O)[O-]` gave TIM10 inh 8, tim23-1 inh 15, NALP1 yeast inh 53*, tim10-1 inh 14 and NLRP3 yeast inh 12.
`COc1cc([N+](=O)[O-])c(N2CCOCC2)c([N+](=O)[O-])c1OC` gave TIM10 inh 7, tim23-1 inh 18, NALP1 yeast inh 42*, tim10-1 inh 21 and NLRP3 yeast inh 5.
`CCCC[C@@H]1CNCCN1CCc1cc(C(F)(F)F)cc(C(F)(F)F)c1` gave TIM10 inh -2, tim23-1 inh -4, tim10-1 inh 10 and NLRP3 yeast inh 22.
For Cc1ccccc1CSc1nnc(-c2cccs2)n1Cc1ccco1 the results were TIM10 inh 31, tim23-1 inh 46, NALP1 yeast inh 4, tim10-1 inh 34 and NLRP3 yeast inh -28.
`Cc1ccc(NC(=O)C2CCCN2C(=O)NC2CCCCC2)cc1` (centres undefined) gave TIM10 inh -1, tim23-1 inh 0, NALP1 yeast inh 25*, tim10-1 inh 9 and NLRP3 yeast inh 21.
CN(C(=O)COC(=O)c1cccc(F)c1)c1ccccc1 was read as TIM10 inh -5, tim23-1 inh 31, NALP1 yeast inh -11, tim10-1 inh 27 and NLRP3 yeast inh 18.
Screening CC(C)N1CCC(N2CCN(C3CCCCCC3)CC2CCO)CC1 (centres undefined) returned TIM10 inh 2, tim23-1 inh 5, NALP1 yeast inh -3, tim10-1 inh -10 and NLRP3 yeast inh 0.
COc1ccc(-c2nnn(CC(=O)NC3CCCc4ccccc43)n2)cc1OC (centres undefined) was read as TIM10 inh 24, tim23-1 inh -4, NALP1 yeast inh 42*, tim10-1 inh 16 and NLRP3 yeast inh 7.
O=C(Nc1ccc(-c2cc3ccccc3oc2=O)c(Cl)c1)c1cccnc1 was read as TIM10 inh 3, tim23-1 inh -1, NALP1 yeast inh 33*, tim10-1 inh -3 and NLRP3 yeast inh 25.
O=C(NC(=S)N1CCCc2ccccc21)c1ccco1 was read as TIM10 inh 21, tim23-1 inh 7, NALP1 yeast inh 4, tim10-1 inh 11 and NLRP3 yeast inh 22.
Cc1nc(CN2CCN(C(=O)NC3(c4ccccc4)CC3)CC2)cs1 was read as TIM10 inh -11, tim23-1 inh 7, NALP1 yeast inh 6, tim10-1 inh -15 and NLRP3 yeast inh 6.
For CCCCCCc1c(O)nc(SCC(=O)O)[nH]c1=O the results were NALP1 yeast inh 33*.
`O=S(=O)([O-])CCC[n+]1c(SCCCS(=O)(=O)O)sc2ccc(Cl)cc21` gave TIM10 inh -19, tim23-1 inh 4, NALP1 yeast inh -28, tim10-1 inh 18 and NLRP3 yeast inh -4.
For CCCn1c(N)c(N2CCCCC2)c(=O)n(CC(=O)Nc2ccccc2C)c1=O the results were TIM10 inh 6, tim23-1 inh -1, NALP1 yeast inh 37*, tim10-1 inh -3 and NLRP3 yeast inh 9.
COc1ccc(-n2cc(-c3ccc(OC)c(OC)c3)[nH]c2=S)cc1 was read as TIM10 inh 4, tim23-1 inh -3, NALP1 yeast inh -14, tim10-1 inh 11 and NLRP3 yeast inh 2.
C/C(=N\Nc1ncc(Cl)cc1Cl)c1ccccn1 was read as NALP1 yeast inh 45*.
